This is a sample that favours compounds with a hit; in the whole collection about 7.3% have one here.
NPC1 promoter act = qHTS Assay for NPC1 Promoter Activators; Huh7 NPC1 promoter luciferase reporter, 24 h; Potency, µM (doses to about 9.22 µM), most hits filed as activators; 2.4% of 320,000 active; note: nearly all actives have a fitted effect of over 60% in size
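Stably transfected Huh7 (NPC1 promoter→luciferase), 1500 cells/well in Opti-MEM + 10% FBS, 2 h settle, then compound 24 h at 37 °C. Luminescence after 10 min with Amplite reagent.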
SMN2 splice up = qHTS Assay for Enhancers of SMN2 Splice Variant Expression; HEK293 SMN2-luciferase splicing reporter, luminescence, 30-36 h; Potency, µM (doses to about 46.1 µM), hits mostly activators; 2.8% of 210,000 active; AID 1458, 2008; note: nearly all actives have a fitted effect of over 55% in size
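HEK293 cells carry an SMN2 […]–luciferase reporter in which exon 7 inclusion puts luciferase in frame. Cells were plated 10-12 h before compound addition, then incubated 30-36 h at 37C. ONE-Glo luminescence was read; sodium butyrate at 4.5 mM final served as control.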
FLuc modulator = qHTS profiling assay for firefly luciferase inhibitor/activator using purifed enzyme and Km concentrations of substrates (counterscreen for miR-21 project); Luciferin 4-monooxygenase (Photinus pyralis), P08659; purified FLuc, Km substrates, luminescence inhibition; Potency, µM (series often up to 57.5 µM), usual class: inhibitors; 6.9% of 360,000 active; AID 588342, 2011; note: nearly all actives have a fitted effect of over 55% in size
Target sequence (P08659 whole entry, looked up): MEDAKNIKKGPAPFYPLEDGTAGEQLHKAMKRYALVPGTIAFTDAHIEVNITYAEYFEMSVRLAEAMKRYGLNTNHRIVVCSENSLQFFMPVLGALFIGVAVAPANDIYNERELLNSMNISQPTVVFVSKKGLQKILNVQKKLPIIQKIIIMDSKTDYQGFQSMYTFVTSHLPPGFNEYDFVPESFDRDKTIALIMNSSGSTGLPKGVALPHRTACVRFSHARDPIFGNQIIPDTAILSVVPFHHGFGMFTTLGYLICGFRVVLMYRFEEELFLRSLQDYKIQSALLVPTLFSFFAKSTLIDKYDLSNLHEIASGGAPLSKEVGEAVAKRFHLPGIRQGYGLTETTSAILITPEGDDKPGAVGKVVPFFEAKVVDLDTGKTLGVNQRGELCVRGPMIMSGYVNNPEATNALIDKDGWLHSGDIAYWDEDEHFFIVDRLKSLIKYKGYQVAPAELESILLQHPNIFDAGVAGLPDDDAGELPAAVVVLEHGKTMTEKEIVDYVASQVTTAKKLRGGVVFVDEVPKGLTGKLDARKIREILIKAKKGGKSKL
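Purified P. pyralis luciferase, 10 nM final, with Km-level 10 uM D-luciferin and 10 uM ATP in 50 mM Tris acetate pH 7.5, 10 mM Mg acetate, 0.01% Tween-20, 0.05% BSA; 6-point qHTS titration about 60 µM downward; luminescence read.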
ELG1 genotox = qHTS screen for small molecules that induce genotoxicity in human embryonic kidney (HEK293T) cells expressing luciferase-tagged ELG1 | Potency, µM (top dose mostly 46 µM), hits mostly activators | 1.3% of 330,000 active | AID 504466, 2011 | HEK293T ELG1-luciferase reporter, luminescence, 16 h; note: nearly all actives have a fitted effect of over 60% in size
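HEK293T cells expressing luciferase-tagged ELG1 were exposed to compound or DMSO vehicle for 16 hr at 37 °C and 5% CO2. Luciferase activity was then measured with ONE-Glo after 30 min at room temperature.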
Rab9 prom act = qHTS Assay for Rab9 Promoter Activators; AID 485297, 2010; 2.8% of 320,000 active; Potency, µM (doses to about 9.22 µM), hits mostly activators; Huh7 Rab9 promoter-luciferase reporter, luminescence, 24 h; note: nearly all actives have a fitted effect of over 60% in size
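Huh7 reporter line, Rab9 promoter upstream of luciferase. Compound exposure 24 h at 37 °C in reduced-serum medium with 10% FBS. Read-out: luminescence.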
KinaseGlo FLuc = Counterscreen for Luciferase (Kinase-Glo TM) Inhibition; Luciferin 4-monooxygenase (Photuris pensylvanica), Q27757; Kinase-Glo luciferase, ATP luminescence, 8 min; Potency, µM (titrated, usually from 38.3 µM), most hits filed as inhibitors; 0.28% of 200,000 active; note: nearly all actives have a fitted effect of over 60% in size
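Recombinant Kinase-Glo luciferase, 10 uM ATP (linear range), luciferin; imidazole pH 7.2 / KCl / MgCl2 / Tween / BSA buffer; 8 min RT; luminescence.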
Numbers stand for hits; i = inactive; ? = inconclusive; nt = no result shown; [ ] = dose if it differs, or a comment. Calls come from the whole dose curve; as a rule, active = well fitted curve in the direction sought with a large enough effect; inconclusive = small, poorly fitted or top-dose-only effect, or another doubt; inactive = no such curve, though single readings can be large; an effect the other way counts as inactive or inconclusive.

SMILES	NPC1 promoter act	SMN2 splice up	FLuc modulator	ELG1 genotox	Rab9 prom act	KinaseGlo FLuc
CCOc1ccc(NC(=O)c2sc3nc4c(cc3c2N)CCCCCC4)cc1	nt	i	i	nt	nt	nt
c1ccc(CSc2nc3ncncc3[nH]2)cc1	i	nt	16.9µM	i	i	nt
COc1ccc(Nc2nnc(-c3ccc(C)c(S(=O)(=O)N4CCOCC4)c3)c3ccccc23)cc1	nt	i	?	nt	nt	nt
Nc1ccc(O)c(-c2nc3ccccc3s2)c1	3.16µM	?	6.01µM	?	?	i
CNc1ccc(Br)cc(C(=O)/C=C/c2ccc(OC)cc2OC)c1=O	i	i	12µM	i	i	i
COC(=O)c1ccc(/C=C/c2ccc3cccc(OC)c3n2)cc1	i	i	5.4µM	i	i	i
COc1ccc(/C=C/C(=O)Nn2cnnc2)cc1	i	i	15.1µM	i	i	i
Cc1ccc(-n2nc3c(N4CCCC(C(=O)NCc5ccccc5C)C4)nnc(C)c3c2C)cc1 (stereo not drawn)	nt	nt	i	nt	nt	nt
CC(C)COc1ccc(-c2nnc(-c3ccncc3)o2)cc1	1.1µM	i	3.4µM	i	0.63µM	i
CCOc1ccc(CCNC(=O)C2CCC(CNS(=O)(=O)c3ccc(Cl)cc3)CC2)cc1OCC (stereo not drawn)	nt	nt	i	nt	nt	nt
CCOC(=O)C1CCN(S(=O)(=O)c2ccc(N3CCCCS3(=O)=O)cc2)CC1	nt	nt	i	nt	nt	nt
COc1cc2[nH]c(=O)n(Cc3ccc(C(=O)N4CCN(c5cc(Cl)ccc5C)CC4)cc3)c(=O)c2cc1OC	nt	i	i	nt	nt	nt
Cc1ccc(C2=NN(CC(=O)NCCCN(CC(C)C)CC(C)C)C(=O)CC2)cc1	nt	nt	i	nt	nt	nt
CC(C)c1ccc(NC(=S)NC2CCCCCC2)cc1	?	12.6µM	16.9µM	?	?	i
COc1ccc(-c2nc(-c3cccs3)c(-c3cccs3)[nH]2)cc1O	i	i	17µM	i	i	i
Cc1[nH]c2ccccc2c1/C=C/c1cc[n+](C)cc1	i	i	i	i	i	i
CC(C)OC(=O)c1cc2ccccc2[nH]1	i	i	?	i	i	i
COc1ccc(C(=O)c2ccc(OC)c(OC)c2)cc1OC	i	i	i	i	i	i
COc1cc(C(=O)N/N=C/c2cn(Cc3ccccc3)c3ccccc23)ccc1O	i	nt	16.9µM	i	i	nt
Nc1c(C(=O)Nc2ccc(C(=O)O)cc2)sc2nc3c(cc12)CCCC3	nt	?	0.19µM	nt	nt	nt
COc1cccc(/C(C)=N/N=C(\C)c2cccc(OC)c2)c1	?	nt	6.7µM	?	3.2µM	nt
Cc1[nH]n(C(N)=S)c(=O)c1N=Nc1ccc([N+](=O)[O-])cc1Cl	?	nt	9.5µM	i	i	nt
COc1ccccc1N1CCN(C(CNC(=O)C(=O)NCCc2ccccc2)c2cccnc2)CC1 (stereo not drawn)	nt	nt	i	nt	nt	nt
Cc1cccc(-c2cc3nc(C)c(C)c(NCCCn4ccnc4)n3n2)c1	i	nt	15µM	i	i	nt
CC(C)(C)c1cc(NC(=O)CSc2nnc(NCc3ccccc3)s2)n(-c2ccccc2)n1	i	i	19µM	i	i	i
SMILES	NPC1 promoter act	SMN2 splice up	FLuc modulator	ELG1 genotox	Rab9 prom act	KinaseGlo FLuc
CCOc1ccc(OCc2ccc(C(=O)N3CCCC3)o2)cc1	?	i	?	i	i	i
CCS(=O)(=O)N1CCCc2cc(C(=O)Nc3cccc(C(C)=O)c3)ccc21	nt	nt	i	nt	nt	nt
S=C(NC1CCCCC1)c1ccc2c(c1)OCO2	i	i	8.5µM	i	i	i
O=C1OCc2cc(-n3cccc3)ccc21	i	i	i	i	i	i
O=C(NC1CCCC1)c1ccccc1-c1nc2ccccc2[nH]1	i	11µM	i	i	i	i
CCOC(=O)c1cc(-c2ccccc2)n(CC(=O)NCc2ccccc2OC)c1C	nt	nt	i	nt	nt	nt
COC(=O)c1ccc(NC(=O)CCc2c(C)nn(-c3ccc(N4CCCCC4)nn3)c2C)cc1	nt	nt	9.5µM	nt	nt	nt
CC(C)(C)C(=O)/C=C(N)/C=C/c1ccccc1	?	i	12µM	?	i	i
Cc1nn(Cc2c(Cl)cccc2Cl)c(C)c1NC(=O)/C=C/c1cnn(C)c1C	i	i	i	i	i	i
Cc1ccc(C)c(CNC(=O)c2cnc3sc(N4CCCC4)nn3c2=O)c1	nt	i	i	nt	nt	nt

From PubChem BioAssay
